Source: PubChem BioAssay (NCATS)
Several values for one entry are separate records, joined by “and”; a condition that tells them apart may be missing. Identical values can stand only once. Results filed as inconclusive are left out. Activity calls are given as the source filed them. Unless noted, calls come from the whole dose curve; as a rule, active = well fitted curve in the direction sought with a large enough effect; inconclusive = small, poorly fitted or top-dose-only effect, or another doubt; inactive = no such curve, though single readings can be large; an effect the other way counts as inactive or inconclusive.

How the values were obtained:
[1] = target: Thyroid hormone receptor beta (Homo sapiens) (UniProt P10828); assay: qHTS assay for small molecule agonists of thyroid hormone receptor beta signaling (AID 588545; calls by dose curve)
Chain of Thyroid hormone receptor beta (Homo sapiens) (P10828 whole entry, looked up): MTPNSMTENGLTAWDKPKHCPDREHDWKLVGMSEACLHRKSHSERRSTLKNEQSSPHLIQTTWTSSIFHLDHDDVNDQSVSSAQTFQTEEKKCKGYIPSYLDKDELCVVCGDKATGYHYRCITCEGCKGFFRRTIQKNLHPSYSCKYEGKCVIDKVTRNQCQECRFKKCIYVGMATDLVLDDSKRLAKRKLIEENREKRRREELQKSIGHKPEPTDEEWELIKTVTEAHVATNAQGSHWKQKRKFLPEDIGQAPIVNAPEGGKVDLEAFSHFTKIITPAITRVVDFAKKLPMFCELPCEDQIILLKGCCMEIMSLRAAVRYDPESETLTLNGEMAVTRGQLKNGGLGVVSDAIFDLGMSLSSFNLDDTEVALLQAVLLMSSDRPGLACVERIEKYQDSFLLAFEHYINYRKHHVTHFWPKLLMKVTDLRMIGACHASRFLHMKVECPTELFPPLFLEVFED
Outline: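 HEK 293 TR-UAS-bla; agonist mode; 18 hrs, 37 C; CCF4, ex 405/em 460 and 530 nm; norm. T3 10 nM = 100%, DMSO = 0%; Hill fit → EC50, efficacy.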

[2] = qHTS assay for small molecule antagonists of retinoid X receptor alpha signaling (AID 588546; active = well fitted inhibition curve with a large enough effect in the signal ratio, with a control signal flat, not every such curve was filed as active; the % refers to the signal ratio;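 note: cells stimulated with 9-cis-retinoic acid as agonist; % is set by controls: 0 for no effect and ±100 for the full control effect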); conditions: HEK293T RXRa-UAS-bla, beta-lactamase ratio, antagonist mode; measured here: W530 green channel, cytotoxicity proxy
Outline: (§1)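 Beta-lactamase reporter inhibition, read as CCF4 fluorescence ratio (ex 405, em 460/530 nm) after 2 h at RT. HEK293T UAS-bla cells, 2500/well, were stimulated with 9-cis-RA at 500 or 100 nM final alongside test compound for 18 h at 37 C.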

[3] = target: Retinoic acid receptor RXR-alpha (Homo sapiens) (UniProt P19793); assay: as above; conditions: HEK293T RXRa-UAS-bla, beta-lactamase ratio, antagonist mode
Chain of Retinoic acid receptor RXR-alpha (Homo sapiens) (P19793 whole entry, looked up): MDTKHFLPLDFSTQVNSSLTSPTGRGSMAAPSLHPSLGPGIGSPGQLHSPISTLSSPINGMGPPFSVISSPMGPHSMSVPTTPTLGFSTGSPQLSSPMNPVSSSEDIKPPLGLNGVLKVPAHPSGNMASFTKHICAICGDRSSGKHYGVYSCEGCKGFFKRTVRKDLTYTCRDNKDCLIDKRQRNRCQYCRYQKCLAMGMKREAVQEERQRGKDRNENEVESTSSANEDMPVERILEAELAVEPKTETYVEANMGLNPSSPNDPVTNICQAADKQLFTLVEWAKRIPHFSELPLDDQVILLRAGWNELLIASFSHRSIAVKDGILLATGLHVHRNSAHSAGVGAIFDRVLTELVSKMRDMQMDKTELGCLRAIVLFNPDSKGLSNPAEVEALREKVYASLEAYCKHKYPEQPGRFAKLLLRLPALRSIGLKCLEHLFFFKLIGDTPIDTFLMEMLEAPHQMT
Outline: as §1

[4] = target: Thyroid hormone receptor beta (Homo sapiens) (UniProt P10828); assay: qHTS assay for small molecule antagonists of thyroid hormone receptor beta signaling (AID 588547; active = well fitted inhibition curve with a large enough effect in the signal ratio, with a control signal flat, not every such curve was filed as active; the % refers to the signal ratio;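 note: cells stimulated with 0.4 nM T3 agonist during compound exposure; series mostly up to about 77 µM; % is set by controls: 0 for no effect and ±100 for the full control effect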); conditions: TR-UAS-bla HEK293, beta-lactamase ratio, antagonist mode, 18 h
Outline: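 TR-UAS-bla GripTite HEK293 cells in 2% charcoal/dextran FBS medium; compounds 0.59 nM to 92 uM with T3 at 0.4nM final, 18 h at 37 C. Beta-lactamase read by CCF4 fluorescence (460/530 nm); Hill fits gave IC50 and efficacy.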

[5] = target: Voltage-gated inwardly rectifying potassium channel KCNH2 (Homo sapiens) (UniProt Q12809); assay: qHTS Assay for Small Molecule Inhibitors of the Human hERG Channel Activity (AID 588834);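 note: top concentration of the series differs between compounds; % is set by controls: 0 for no effect and ±100 for the full control effect; lower thallium flux fluorescence means stronger hERG block; nearly all actives have a fitted effect of over 50% in size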
Chain of Voltage-gated inwardly rectifying potassium channel KCNH2 (Homo sapiens) (Q12809 whole entry, looked up): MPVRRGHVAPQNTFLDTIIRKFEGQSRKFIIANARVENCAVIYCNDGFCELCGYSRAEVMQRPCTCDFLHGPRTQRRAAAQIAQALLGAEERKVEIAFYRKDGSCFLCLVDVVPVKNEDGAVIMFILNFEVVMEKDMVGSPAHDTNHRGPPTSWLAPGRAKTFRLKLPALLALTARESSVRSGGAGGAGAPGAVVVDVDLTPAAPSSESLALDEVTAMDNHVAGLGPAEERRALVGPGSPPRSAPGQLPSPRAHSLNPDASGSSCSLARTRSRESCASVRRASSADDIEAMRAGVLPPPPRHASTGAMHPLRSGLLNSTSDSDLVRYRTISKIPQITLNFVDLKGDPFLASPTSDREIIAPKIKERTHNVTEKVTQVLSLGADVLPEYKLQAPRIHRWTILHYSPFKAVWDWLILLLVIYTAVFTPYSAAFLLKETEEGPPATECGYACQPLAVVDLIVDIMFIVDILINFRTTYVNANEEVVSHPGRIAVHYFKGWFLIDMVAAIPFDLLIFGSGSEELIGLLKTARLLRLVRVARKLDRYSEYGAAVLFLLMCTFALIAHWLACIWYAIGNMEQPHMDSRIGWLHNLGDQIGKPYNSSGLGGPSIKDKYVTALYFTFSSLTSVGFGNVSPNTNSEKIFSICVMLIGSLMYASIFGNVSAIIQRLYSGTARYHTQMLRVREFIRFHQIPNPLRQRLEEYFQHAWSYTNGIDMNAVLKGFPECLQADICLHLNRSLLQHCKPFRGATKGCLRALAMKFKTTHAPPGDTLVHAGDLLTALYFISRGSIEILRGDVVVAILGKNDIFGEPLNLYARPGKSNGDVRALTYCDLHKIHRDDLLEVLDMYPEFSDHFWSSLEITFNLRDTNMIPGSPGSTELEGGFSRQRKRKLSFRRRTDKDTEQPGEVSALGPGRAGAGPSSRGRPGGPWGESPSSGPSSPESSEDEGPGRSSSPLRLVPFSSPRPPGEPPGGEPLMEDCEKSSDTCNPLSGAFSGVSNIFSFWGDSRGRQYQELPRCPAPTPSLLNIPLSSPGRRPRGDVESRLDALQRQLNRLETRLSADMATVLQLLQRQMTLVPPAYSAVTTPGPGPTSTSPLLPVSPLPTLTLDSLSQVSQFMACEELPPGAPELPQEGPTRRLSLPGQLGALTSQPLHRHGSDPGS
Outline: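 Thallium serves as surrogate for K+ influx through BacMam-delivered hERG in U2OS cells. Compounds are added for about 10 minutes after dye loading; stimulation buffer then starts flux, monitored kinetically on FDSS.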

[6] = qHTS assay for small molecule agonists of the antioxidant response element (ARE) signaling pathway (AID 651741; active = well fitted activation curve with a large enough effect in the signal ratio; the % refers to the signal ratio; note: potency is the fitted concentration of half-maximal effect)
Outline: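 HepG2 ARE-bla reporter cells, 2,000/well; 5 h settle at 37 C/5% CO2; compound pin transfer (23 nL, DMSO); 16 h at 37 C; LiveBLAzer B/G FRET substrate, 2 h RT; fluorescence intensity read.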

[7] = qHTS assay for small molecule activators of the p53 signaling pathway (AID 651743; active = well fitted activation curve with a large enough effect in the signal ratio, not every such curve was filed as active; the % refers to the signal ratio; note: series mostly up to about 92 µM; % of control where 0% means no effect); conditions: HCT-116 p53RE-bla, beta-lactamase FRET ratio, 16 h; stronger effect = higher value
Outline: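 Reporter: beta-lactamase driven by p53 response elements, stably integrated in HCT-116 cells. Cells seeded at 4,000/well, 5 h preincubation, compound (DMSO) 16 h at 37 C; B/G FRET substrate 2 h RT; fluorescence intensity read.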

[8] = qHTS assay for small molecule activators of the nuclear factor-kappa B (NF-kB) signaling pathway (AID 651749; active = well fitted activation curve with a large enough effect in the signal ratio; the % refers to the signal ratio; note: series mostly up to about 77 µM; % of control where 0% means no effect); conditions: NF-kB-bla ME-180 cells, beta-lactamase FRET ratio, 16 h; stronger effect = higher value
Outline: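 NF-kB-bla ME-180 cells, 2,000/well; 23 nL compound or DMSO pinned; 16 hr, 37C/5% CO2; beta-lactamase FRET read-out.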

[9] = qHTS assay for environmental chemicals that activate the Aryl hydrocarbon Receptor (AhR) signaling pathway (AID 651777); conditions: 1A2-DRE human hepatoma cells, luciferase, 24 h; stronger effect = higher value; note: % of control where 0% means no effect; nearly all actives have a fitted effect of over 15% in size
Outline: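 Luminescence read-out: One-Glo added for 30 min at RT after 24 hr compound treatment (37 C, 5% CO2) of human hepatoma cells expressing a DRE/CYP1A2 promoter–luciferase reporter; increased signal indicates AhR activation.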

[10] = target: Peroxisome proliferator-activated receptor alpha (Homo sapiens) (UniProt Q07869); assay: qHTS assay for small molecule agonists of the peroxisome proliferator-activated receptor alpha (PPARalpha) signaling pathway (AID 651778); conditions: PathHunter PPARalpha complementation, chemiluminescence, 6 h; stronger effect = higher value; note: % of control where 0% means no effect
Chain of Peroxisome proliferator-activated receptor alpha (Homo sapiens) (Q07869 whole entry, looked up, the tested form may be a part): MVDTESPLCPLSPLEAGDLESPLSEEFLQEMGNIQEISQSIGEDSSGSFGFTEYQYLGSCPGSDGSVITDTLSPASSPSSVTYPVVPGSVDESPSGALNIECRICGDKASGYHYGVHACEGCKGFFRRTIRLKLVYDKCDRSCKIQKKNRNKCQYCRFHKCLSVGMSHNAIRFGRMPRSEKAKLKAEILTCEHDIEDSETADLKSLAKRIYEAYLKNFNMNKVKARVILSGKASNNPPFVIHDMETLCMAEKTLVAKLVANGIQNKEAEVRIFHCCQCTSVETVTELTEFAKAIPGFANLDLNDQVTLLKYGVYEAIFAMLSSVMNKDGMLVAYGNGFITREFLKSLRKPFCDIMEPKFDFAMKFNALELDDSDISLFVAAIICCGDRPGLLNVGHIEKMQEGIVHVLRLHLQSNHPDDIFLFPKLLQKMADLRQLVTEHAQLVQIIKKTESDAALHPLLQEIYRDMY
Outline: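 Enzyme-fragment complementation assay in which ligand-bound PPARalpha translocates and forms an active enzyme that generates chemiluminescence. Cells were plated overnight, exposed to compound for 6 hr at 37 C, and then given detection reagent for 60 min at room temperature.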

[11] = target: Nuclear receptor ROR-gamma (Homo sapiens) (UniProt P51449); assay: qHTS assay for small molecule antagonists of the retinoid-related orphan receptor gamma (ROR-gamma) signaling pathway (AID 651802);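 note: CHO cells with doxycycline-induced ROR-gamma expression; luciferase reporter luminescence driven by ROR response element; series mostly up to about 92 µM; % is set by controls: 0 for no effect and ±100 for the full control effect; nearly all actives have a fitted effect of over 60% in size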
Chain of Nuclear receptor ROR-gamma (Homo sapiens) (P51449 whole entry, looked up): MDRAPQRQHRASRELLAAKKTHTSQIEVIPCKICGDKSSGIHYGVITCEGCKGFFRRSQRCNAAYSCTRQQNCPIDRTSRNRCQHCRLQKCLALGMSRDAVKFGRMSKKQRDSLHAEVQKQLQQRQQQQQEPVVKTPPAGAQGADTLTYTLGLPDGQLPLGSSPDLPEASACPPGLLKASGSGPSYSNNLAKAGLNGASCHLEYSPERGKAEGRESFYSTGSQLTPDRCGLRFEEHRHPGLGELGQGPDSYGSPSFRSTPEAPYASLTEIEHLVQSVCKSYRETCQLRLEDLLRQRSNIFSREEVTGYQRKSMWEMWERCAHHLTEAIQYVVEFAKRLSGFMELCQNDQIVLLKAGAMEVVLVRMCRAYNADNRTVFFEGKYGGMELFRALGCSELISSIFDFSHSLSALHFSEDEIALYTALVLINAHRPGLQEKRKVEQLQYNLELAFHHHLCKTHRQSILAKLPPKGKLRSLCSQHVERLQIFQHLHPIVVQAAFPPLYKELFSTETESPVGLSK
Outline: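 Doxycycline-induced reporter activity in engineered CHO cells (TET-inducible ROR, RORE-LUC) was measured by luminescence after 16hr compound exposure at 37C.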

[12] = qHTS assay for small molecule agonists of the antioxidant response element (ARE) signaling pathway measured by Nrf2-dependant transcriptional activity (AID 720636; active = well fitted curve in the direction sought with a large enough effect in the repeat runs; an effect the other way counts as inactive or inconclusive;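 note: HepG2 cells with an ARE-driven luciferase reporter; % of control where 0% means no effect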)
Outline: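 HepG2 ARE-luc reporter line, 1% dialyzed FBS; 6 hr attachment at 37 C, compound pinned in, 16 hr at 37 C/5% CO2; ONE-Glo, 30 min RT, luminescence read.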

[13] = qHTS assay for small molecule antagonists of the retinoid-related orphan receptor gamma (ROR-gamma) signaling pathway - cell viability counter screen (AID 720652; active = well fitted curve in the direction sought with a large enough effect in the repeat runs; an effect the other way counts as inactive or inconclusive;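 note: CHO reporter cells with doxycycline-induced ROR-gamma expression; series mostly up to about 92 µM; compound exposure lasted 16 hr before ATP read; % is set by controls: 0 for no effect and ±100 for the full control effect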)
Outline: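 ATP-based viability readout in the ROR-gamma reporter CHO cells after 16 hr compound exposure under doxycycline induction.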

[14] = qHTS assay for small molecule agonists of the antioxidant response element (ARE) signaling pathway measured by Nrf2-dependant transcriptional activity - cell viability counter screen (AID 720653; active = well fitted curve in the direction sought with a large enough effect in the repeat runs; an effect the other way counts as inactive or inconclusive; note: % is set by controls: 0 for no effect and ±100 for the full control effect); conditions: ARE-bla HepG2 viability, CellTiter-Glo ATP luminescence, 16 h; stronger effect = lower value
Outline: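 ARE-bla HepG2 cells treated with compounds for 16 h at 37C; this counter screen measures viability as intracellular ATP by CellTiter-Glo luminescence after 30 min at room temperature.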

[15] = qHTS assay for cell viability of HEK293 cells (AID 743288); conditions: ATP luminescence (CellTiter-Glo), 18 h, stronger effect = lower value; note: % is set by controls: 0 for no effect and ±100 for the full control effect; nearly all actives have a fitted effect of over 50% in size
Outline: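 Steps: plate 2,000 parental HEK293 cells per well; incubate ≥5 h, 37 C; add compounds in DMSO; incubate 18 h, 37 C; add CellTiter-Glo; wait 30 min at room temperature; read luminescence.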

[16] = qHTS assay for cell viability of the p53RE-bla HCT-116 cell line (AID 743292); note: % is set by controls: 0 for no effect and ±100 for the full control effect; nearly all actives have a fitted effect of over 55% in size
Outline: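 Luminescent ATP quantitation (CellTiter-Glo) served as the viability read-out; reagent was added after 16 h compound exposure at 37 C and read after 30 min at room temperature. Cells: p53RE-bla HCT-116, 4,000 per well.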

[17] = Primary qHTS for inhibitors of nuclear receptor binding SET domain protein 2 (NSD2) in an RCH-ACV wild type WT cells (2C) (AID 1645877); note: potency is the fitted concentration of half-maximal effect; nearly all actives have a fitted effect of over 70% in size
[18] = target: Glutathione peroxidase 1 (Homo sapiens) (UniProt P07203); assay: Primary qHTS Assay for Inhibitors of Recombinant Selenoprotein Glutathione Peroxidase 1 (GPX1) (AID 1845191); note: % is set by controls: 0 for no effect and ±100 for the full control effect; nearly all actives have a fitted effect of over 65% in size
Chain of Glutathione peroxidase 1 (Homo sapiens) (P07203 whole entry, looked up): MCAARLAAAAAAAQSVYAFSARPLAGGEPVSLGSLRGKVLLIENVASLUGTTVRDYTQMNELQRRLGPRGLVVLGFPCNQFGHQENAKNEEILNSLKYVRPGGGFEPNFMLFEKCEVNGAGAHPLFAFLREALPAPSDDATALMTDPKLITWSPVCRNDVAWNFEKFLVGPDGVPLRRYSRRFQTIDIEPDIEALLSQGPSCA
Outline: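 GR-coupled readout: NADPH consumption tracked by fluorescence, ex 340/em 450 nm, at t=0 and after 15 min at RT. Final mix 10 nM GPX1, 1 mM GSH, 0.5 mM CHP, 0.5 mM NADPH, 100 nM GR, 0.01% BSA, following 30 min enzyme–compound preincubation.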

[19] = qHTS drug screen for cell cycle checkpoint inhibitors in PARPi-resistant BRCA-mutant ovarian cancer cell lines. (AID 1963452; calls by dose curve); conditions: PEO1/OlaR viability, CellTiter-Glo luminescence, 96 h, stronger effect = lower value
Outline: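 PEO1, PEO4 and PEO1/OlaR ovarian cancer cells, 600 per well, exposed 96 h at 37C to a dilution series. Viability read by CellTiter-Glo luminescence, normalized to DMSO and empty wells; activity summarized as Z-AUC.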

CO[C@H]1/C=C/O[C@@]2(C)Oc3c(C)c(O)c4c(O)c(c(/C=N/N5CCN(C)CC5)c(O)c4c3C2=O)NC(=O)/C(C)=C\C=C\[C@H](C)[C@H](O)[C@@H](C)[C@@H](O)[C@@H](C)[C@H](OC(C)=O)[C@@H]1C
12.2% and 0.217%: max response [2]
inactive: outcome [1] | max response [3] -24.8% and 0.888% | activity change % (negative = inhibition) [4] 4.86% and -12.3% | outcome [5] | activation [7] -10.4% and -9.54% | activation [8] -0.981% and -2.03% | activation [9] 0.185% and -0.0706% | max response [10] -9.67% and -6.67% | outcome [11] | outcome [12] | outcome [13] | max response [14] -3.19% and -26% | max response [15] -14.9% and -19.1% | outcome [16] | Potency [18] | Z-AUC [19] 1.24
active: Potency [6] 54.5 µM | Potency [17] 16.6 µM
1.13: Z-AUC ([19]; measured here: PEO1 parental Z-AUC)
1.29: Z-AUC ([19]; measured here: PEO4 Z-AUC)
